Data reported in PubChem BioAssay (Tox21).
Records with an inconclusive call do not appear. The source made the active and inactive calls. Unless noted, calls follow the shape of the dose curve; as a rule, active = well fitted curve in the direction sought with a large enough effect in the repeat runs; inconclusive = weak or mixed curves; inactive = no such curve, though single readings can be large; an effect the other way counts as inactive or inconclusive.

What was measured:
[1] = molecular target: Thyrotropin receptor (Homo sapiens) (UniProt P16473); test: qHTS assay to identify small molecule agonists of the thyroid stimulating hormone receptor (TSHR) signaling pathway (AID 1224843; calls by dose curve; also: nearly all actives have a fitted effect of over 45% in size)
Summary of the method: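 A cell-based cAMP HTRF format was run in TSHR-transfected HEK293 cells, 800 per well. Treatment: 30 min, room temperature. Detection: 1 h with labelled cAMP and anti-cAMP cryptate. Concentration-response over 15 points, three replicates.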

[2] = qHTS assay to identify small molecule agonists of the hypoxia (HIF-1) signaling pathway - cell viability counter screen (AID 1224844; calls by dose curve; also: nearly all actives have a fitted effect of over 50% in size; also: potency is read from the fitted curve at half-maximal effect)
Summary of the method: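 In this counter screen, HRE-bla ME-180 cell viability after 17 hrs of compound exposure at 37C was read by CellTiter-Glo luminescence, multiplexed with the beta-lactamase reporter measurement.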

[3] = qHTS assay to identify small molecule agonists of the hypoxia (HIF-1) signaling pathway (AID 1224846; active = well fitted activation curve with a large enough effect in the signal ratio in the repeat runs, not every such curve was filed as active; the % refers to the signal ratio)
Summary of the method: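 ME-180 HRE-bla reporter cells; compounds in DMSO, 17 h at 37C; read-out beta-lactamase via CCF4-AM FRET.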

[4] = qHTS assay to identify small molecule agonists of H2AX - cell viability counter screen (AID 1224847; calls by dose curve;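 also: wild-type CHO-K1 cells; top concentration of the series differs between compounds; nearly all actives have a fitted effect of over 30% in size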)
Summary of the method: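 CHO-K1 cells plated overnight at 37C, then exposed 3 h at 37C to compounds at 15 concentrations (0.76% DMSO final). Viability by CellTiter-Glo luminescence after 30 min at room temperature.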

[5] = qHTS assay to identify small molecule antagonists of the estrogen related receptor (ERR) signaling pathway from Tox21 library (AID 1224848); also: nearly all actives have a fitted effect of over 50% in size; also: potency is read from the fitted curve at half-maximal effect
Summary of the method: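 ERR cell line, 2,000 cells/well. 6 h settle, then compound (DMSO) added; 18 h at 37 C; ONE-Glo luminescence after 30 min RT.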

[6] = qHTS assay to identify small molecule agonists of the estrogen related receptor (ERR) signaling pathway from Tox21 library (AID 1224849; calls by dose curve; also: nearly all actives have a fitted effect of over 15% in size); conditions: ERR reporter cell line, ONE-Glo luciferase, 18 h; at 92.4 µM (top of the series) unless noted
Summary of the method: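 Luciferase activity in ERR pathway reporter cells served as the agonist readout; exposure lasted 18 h at 37 C, with ONE-Glo detection after 30 min at room temperature.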

[7] = qHTS RealTime-Glo MT Cell Viability Assay in HepG2 cells - 24 hour (AID 1224867); also: nearly all actives have a fitted effect of over 50% in size
Summary of the method: (§1)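 Cell number in HepG2 cultures estimated from NanoLuc luminescence generated by metabolic reduction of a prosubstrate by living cells. The homogeneous, nonlytic format allowed repeated reads at 0, 8, 16, 24, 32 and 40 h of compound exposure.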

[8] = qHTS RealTime-Glo MT Cell Viability Assay in HEK293 cells - 32 hour (AID 1224868); also: nearly all actives have a fitted effect of over 50% in size; also: potency is read from the fitted curve at half-maximal effect
Summary of the method: (§2)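 Homogeneous bioluminescent viability format in HEK293 cells (600 cells/well). Following 5 h at 37 C/5% CO2, 23 nL compound was pintooled; the signal was measured repeatedly during 40 h incubation.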

[9] = A CellTox Green Cytotoxicity Assay to monitor cytotoxicity in HEK293 cells - 0 hour (AID 1224869); also: nearly all actives have a fitted effect of over 50% in size
Summary of the method: (§3)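 Real-time, in one plate: 600 HEK293 cells/well with dead-cell DNA dye, pinned compound after 5 h, 37 C incubation over 40 h; viable cells give no appreciable fluorescence.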

[10] = qHTS RealTime-Glo MT Cell Viability Assay in HepG2 cells - 40 hour (AID 1224870); also: nearly all actives have a fitted effect of over 50% in size
Summary of the method: (§4)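 Real-time viability: cells seeded at 600 per well together with NanoLuc and cell-permeant prosubstrate, compounds added after 5 h incubation. Luminescence tracked at 0, 8, 16, 24, 32 and 40 h of exposure.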

[11] = A CellTox Green Cytotoxicity Assay to monitor cytotoxicity in HEK293 cells - 40 hour (AID 1224871); also: nearly all actives have a fitted effect of over 45% in size
Summary of the method: as §3

[12] = qHTS RealTime-Glo MT Cell Viability Assay in HEK293 cells - 16 hour (AID 1224872); also: nearly all actives have a fitted effect of over 50% in size; also: potency is read from the fitted curve at half-maximal effect
Summary of the method: as §2

[13] = qHTS RealTime-Glo MT Cell Viability Assay in HepG2 cells - 8 hour (AID 1224873); also: nearly all actives have a fitted effect of over 55% in size
Summary of the method: as §4

[14] = qHTS RealTime-Glo MT Cell Viability Assay in HEK293 cells - 40 hour (AID 1224874); conditions: RealTime-Glo luminescence; max response: stronger effect = lower value; also: nearly all actives have a fitted effect of over 50% in size; also: potency is read from the fitted curve at half-maximal effect
Summary of the method: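 Kinetic, non-lysing viability readout. Seed HEK293 (600/well) with reagent, incubate 5 h at 37 C/5% CO2, pin 23 nL compound in DMSO, incubate at 37 C, read luminescence at 0, 8, 16, 24, 32, 40 h.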

[15] = A CellTox Green Cytotoxicity Assay to monitor cytotoxicity in HEK293 cells - 24 hour (AID 1224875); also: nearly all actives have a fitted effect of over 45% in size
Summary of the method: as §3

[16] = A CellTox Green Cytotoxicity Assay to monitor cytotoxicity in HepG2 cells - 16 hour (AID 1224876); also: nearly all actives have a fitted effect of over 45% in size
Summary of the method: (§5)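 Cytotoxicity was tracked as dead-cell DNA fluorescence in HepG2 cells treated with test compounds at 37 C; each time-point value comes from one kinetic series spanning 0, 8, 16, 24, 32 and 40 h.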

[17] = qHTS RealTime-Glo MT Cell Viability Assay in HepG2 cells - 32 hour (AID 1224877); also: nearly all actives have a fitted effect of over 55% in size
Summary of the method: as §1

[18] = A CellTox Green Cytotoxicity Assay to monitor cytotoxicity in HepG2 cells - 24 hour (AID 1224878); also: nearly all actives have a fitted effect of over 45% in size
Summary of the method: as §5

[19] = A CellTox Green Cytotoxicity Assay to monitor cytotoxicity in HepG2 cells - 40 hour (AID 1224879); also: nearly all actives have a fitted effect of over 40% in size; also: potency is read from the fitted curve at half-maximal effect
Summary of the method: as §5

[20] = qHTS assay to identify small molecule agonists of H2AX (AID 1224845; active = well fitted activation curve with a large enough effect in the signal ratio in the repeat runs, not every such curve was filed as active; the % refers to the signal ratio)
Summary of the method: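 Phospho-H2AX Ser139 measured by HTRF (ex 320 nm; em 665 and 620 nm) after 24 hr antibody incubation. Compounds, 15 concentrations, 0.76% DMSO, were applied to CHO-K1 cells for 3hr at 37C before lysis.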
% is scaled to controls: 0 for no effect and ±100 for the full control effect.

Sequence of Thyrotropin receptor (Homo sapiens) (P16473 whole entry, looked up): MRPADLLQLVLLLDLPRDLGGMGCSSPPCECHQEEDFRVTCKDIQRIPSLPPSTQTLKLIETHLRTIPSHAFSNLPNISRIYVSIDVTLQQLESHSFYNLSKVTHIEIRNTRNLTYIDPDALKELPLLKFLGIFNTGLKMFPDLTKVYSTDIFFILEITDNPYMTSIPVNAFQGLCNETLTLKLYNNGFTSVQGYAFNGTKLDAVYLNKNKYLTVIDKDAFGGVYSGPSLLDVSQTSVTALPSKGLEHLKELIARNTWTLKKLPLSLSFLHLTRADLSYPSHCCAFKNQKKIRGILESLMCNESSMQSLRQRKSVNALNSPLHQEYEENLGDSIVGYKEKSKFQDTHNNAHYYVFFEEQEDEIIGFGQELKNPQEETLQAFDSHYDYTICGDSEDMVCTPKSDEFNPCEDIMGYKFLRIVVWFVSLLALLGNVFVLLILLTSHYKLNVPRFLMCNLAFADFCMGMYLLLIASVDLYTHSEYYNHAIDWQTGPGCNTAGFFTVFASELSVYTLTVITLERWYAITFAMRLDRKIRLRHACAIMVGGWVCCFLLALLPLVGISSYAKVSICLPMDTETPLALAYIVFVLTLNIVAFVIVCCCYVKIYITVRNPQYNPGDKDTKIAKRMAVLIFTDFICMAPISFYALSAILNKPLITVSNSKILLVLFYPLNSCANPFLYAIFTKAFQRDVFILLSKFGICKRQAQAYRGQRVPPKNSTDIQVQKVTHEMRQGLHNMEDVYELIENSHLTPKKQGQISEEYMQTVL

c1ccc(C[n+]2cccc3ccccc32)cc1
active: Potency [5] 48.6 µM
inactive: Potency [1] | Potency [2] | outcome [3] | Potency [4] | activity change, positive = activation [6] -48.3% | Potency [7] | Potency [8] | Potency [9] | Potency [10] | Potency [11] | Potency [12] | Potency [13] | max response [14] -28.8% | Potency [15] | Potency [16] | Potency [17] | Potency [18] | Potency [19]

COc1cc(N)c(Cl)cc1C(=O)NC1CCN(CCCOc2ccc(F)cc2)CC1OC (configuration not stated)
active: Potency [5] 11.9 µM | Potency [8] 3.01 µM | Potency [12] 2.39 µM | Potency [14] 3.01 µM
inactive: Potency [1] | Potency [2] | Potency [20] | activity change, positive = activation [6] -39.2% [at 42.5 µM] | Potency [7] | Potency [9] | Potency [10] | Potency [11] | Potency [13] | Potency [15] | Potency [17] | Potency [18]

CCn1cc(C(=O)O)c(=O)c2cc(F)c(N3CCNCC3)cc21
inactive: Potency [1] | Potency [2] | Potency [20] | Potency [4] | Potency [7] | Potency [8] | Potency [10] | Potency [12] | Potency [13] | max response [14] 11.4% | Potency [15] | Potency [16] | Potency [17] | Potency [18] | Potency [19]

C=CCc1ccccc1OCC(O)CNC(C)C (configuration not stated)
inactive: Potency [1] | Potency [2] | Potency [20] | Potency [4] | Potency [7] | Potency [8] | Potency [9] | Potency [10] | Potency [11] | Potency [12] | Potency [13] | max response [14] -5.29% | Potency [15] | Potency [16] | Potency [17] | Potency [18] | Potency [19]

C=CC(C)(CCC=C(C)C)OC(=O)CC(C)C (configuration not stated)
inactive: Potency [1] | Potency [2] | outcome [3] | Potency [4] | Potency [7] | Potency [8] | Potency [9] | Potency [10] | Potency [11] | Potency [12] | Potency [13] | max response [14] 7.92% | Potency [15] | Potency [16] | Potency [17] | Potency [18] | Potency [19]

O=C(O)CCc1nc(-c2ccccc2)c(-c2ccccc2)o1
inactive: Potency [1] | Potency [2] | Potency [20] | Potency [4] | Potency [5] | activity change, positive = activation [6] -3.38% [at 42.5 µM] | Potency [7] | Potency [8] | Potency [9] | Potency [10] | Potency [12] | Potency [13] | max response [14] 0.935% | Potency [15] | Potency [16] | Potency [17] | Potency [18] | Potency [19]

Cc1ccc(Cl)c(Nc2ccccc2C(=O)O)c1Cl
inactive: Potency [1] | Potency [2] | Potency [20] | Potency [4] | Potency [7] | Potency [8] | Potency [9] | Potency [10] | Potency [11] | Potency [13] | max response [14] -3% | Potency [15] | Potency [16] | Potency [17] | Potency [18] | Potency [19]

O=C1c2ccccc2C(=O)C1c1nc2ccccc2c(Br)c1O
active: Potency [19] 4.9 µM
inactive: Potency [1] | Potency [2] | Potency [20] | Potency [4] | Potency [7] | Potency [8] | Potency [9] | Potency [10] | Potency [11] | Potency [12] | Potency [13] | max response [14] 21.2% | Potency [15] | Potency [17]

O=C(Nc1cccc2c(=O)cc(-c3nn[nH]n3)oc12)c1ccc(OCCCCc2ccccc2)cc1
active: Potency [2] 5.35 µM
inactive: Potency [1] | Potency [20] | Potency [4] | Potency [7] | Potency [8] | Potency [9] | Potency [10] | Potency [11] | Potency [12] | Potency [13] | max response [14] -0.852% | Potency [15] | Potency [17]
